Results on 17 molecules are retold here after PubChem BioAssay (Tox21).

Assay [1] is described as follows: qHTS assay to identify small molecule antagonists of the retinoid acid receptor (RAR) signaling pathway - cell viability counter screen (AID 1159551). Note: nearly all actives have a fitted effect of over 35% in size. Summed up:
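Following overnight attachment, C3RL4 reporter cells received DMSO-dissolved compounds and then retinol (1 uM final). Six hours later at 37 C, ATP content was measured by CellTiter-Glo luminescence.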
Background: In qHTS, concentration-response curves come from the screen itself.

Assay [2] in a line: qHTS assay to identify small molecule antagonists of the retinoic acid receptor (RAR) signaling pathway (AID 1159552; note: nearly all actives have a fitted effect of over 50% in size; note: potency is the fitted concentration of half-maximal effect). Summed up: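 Luminescence from a RARE luciferase reporter in C3RL4 cells served as read-out. Cells received compounds together with 1 uM final retinol and incubated 6 hr at 37 C before detection reagent was added for 30 min at room temperature.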
A short description of assay [3]: qHTS assay to identify small molecule agonists of the retinoic acid receptor (RAR) signaling pathway (AID 1159553). Note: potency is the fitted concentration of half-maximal effect. A digest of the protocol: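 Cell line C3RL4, RARE luciferase reporter. Treatment: compounds in DMSO, 6 hr, 37 C, 5% CO2, after overnight plating. Detection: luminescence, 30 min RT after reagent.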
Assay [4] has as its target Luciferin 4-monooxygenase (Photinus pyralis) (UniProt P08659). As to the kind of experiment: qHTS assay to identify small molecule inhibitors of firefly luciferase (AID 1224835). Note: nearly all actives have a fitted effect of over 25% in size. Note: potency is the fitted concentration of half-maximal effect. A digest of the protocol: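 Inhibition of purified Photinus luciferase is measured by luminescence. Substrate levels (D-luciferin, ATP) sit at their KM values. Each compound is tested in a concentration series.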

A short description of assay [5]: qHTS assay to identify small molecule agonists of the constitutive androstane receptor (CAR) signaling pathway - cell viability counter screen (AID 1224836). Note: nearly all actives have a fitted effect of over 45% in size. Note: potency is the fitted concentration of half-maximal effect. Summed up:
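Viability read-out: CellTiter-Fluor fluorescence after 23 h compound exposure at 37 C/5% CO2 in double-stable HepG2-CYP2B6-hCAR cells, with PK11195 present at 0.75 uM final; compounds tested in 15-point titration.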

Assay [6] can be described thus: qHTS assay to identify small molecule antagonists of the constitutive androstane receptor (CAR) signaling pathway - cell viability counter screen (AID 1224837). Note: nearly all actives have a fitted effect of over 45% in size. Note: potency is the fitted concentration of half-maximal effect. Summed up:
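Fluorescence from CellTiter-Fluor served as the viability signal. Human hepatoma HepG2 cells stably bearing hCAR and CYP2B6-2.2kb received compound plus CITCO (50 nM final) for 23 hr.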

For assay [7], the target named is Nuclear receptor subfamily 1 group I member 3 (Homo sapiens) (UniProt Q14994). Briefly: qHTS assay to identify small molecule antagonists of the constitutive androstane receptor (CAR) signaling pathway (AID 1224838).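 Note: HepG2 cells stably expressing hCAR with CYP2B6 luciferase reporter stimulated by CITCO; nearly all actives have a fitted effect of over 40% in size.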 Note: potency is the fitted concentration of half-maximal effect. A digest of the protocol:
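Quantitative HTS in double-stable HepG2-CYP2B6-hCAR cells. After 4 h plating, cells get compound (15 concentrations) and CITCO at 50 nM final, incubate 24 h at 37 C, then ONE-Glo luminescence is read.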

Assay [8] has the same target. Briefly: qHTS assay to identify small molecule agonists of the constitutive androstane receptor (CAR) signaling pathway (AID 1224839). Note: nearly all actives have a fitted effect of over 15% in size. Note: potency is the fitted concentration of half-maximal effect. A digest of the protocol:
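Luminescence read-out (ONE-Glo, 30 min, room temperature) from double-stable HepG2-CYP2B6-hCAR cells exposed 24 h to 15-point compound series in presence of 0.75 uM PK11195 final.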

A short description of assay [9]: qHTS assay to identify small molecule antagonists of the estrogen related receptor signaling pathway with the pleiotropic PPARgamma coactivator (PGC) from Tox21 10K library (AID 1224841; call rule not given here; note: actives are mostly falling curves and most rising ones were filed inactive; nearly all actives have a fitted effect of over 50% in size; note: potency is the fitted concentration of half-maximal effect). A digest of the protocol: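 Compound exposure ran 18 hours at 37 C in PGC/ERR cells (2,000/well) that had first rested 6 hours in a 37 C/5% CO2 incubator. Luciferase activity was then detected with One-Glo after a 30-minute room-temperature step.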

Assay [10] is described as follows: qHTS assay to identify small molecule agonists of the estrogen related receptor signaling pathway with the pleiotropic PPARgamma coactivator (PGC) from Tox21 10K library (AID 1224842). Note: nearly all actives have a fitted effect of over 15% in size. Summed up:
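Luminescence from One-Glo (30 min, room temperature) measured after PGC/ERR cells had 18 h at 37 C with pinned compound (23 nL in DMSO). Cells had been seeded at 2,000 per well and pre-incubated 6 h.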

Assay [11] addresses Thyrotropin receptor (Homo sapiens) (UniProt P16473). As to the kind of experiment: qHTS assay to identify small molecule agonists of the thyroid stimulating hormone receptor (TSHR) signaling pathway (AID 1224843; calls by dose curve; note: nearly all actives have a fitted effect of over 45% in size; note: potency is the fitted concentration of half-maximal effect). A digest of the protocol: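 HEK293 cells stably bearing the thyrotropin receptor were plated at 800 cells/well and challenged with compound (30 min, RT). Accumulated cAMP was quantified via cAMP-d2 competing for cryptate-tagged antibody.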

The nature of assay [12]: qHTS assay to identify small molecule antagonists of the estrogen related receptor (ERR) signaling pathway from Tox21 library - cell viability counter screen (AID 1224834). Note: nearly all actives have a fitted effect of over 30% in size. Note: potency is the fitted concentration of half-maximal effect. A digest of the protocol: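 Viability readout (CellTiter-Fluor fluorescence, 30 min at 37 C) multiplexed with the ERR assay; cells treated 17.5 h at 37 C with compounds delivered in DMSO.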
A short description of assay [13]: qHTS assay to identify small molecule antagonists of the estrogen related receptor signaling pathway with the pleiotropic PPARgamma coactivator (PGC) from Tox21 10K library - cell viability counter screen (AID 1224840; active = well fitted cell-killing curve with a large enough effect in the repeat runs, not every such curve was filed as active; note: nearly all actives have a fitted effect of over 40% in size; note: potency is the fitted concentration of half-maximal effect). A digest of the protocol:
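Compounds in DMSO, alongside positive and negative controls, were pinned onto PGC/ERR cells (2,000 per well). Exposure lasted 17.5 hours at 37 C, followed by a 30-minute CellTiter-Fluor incubation and fluorescence reading.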

Assay [14] in a line: qHTS assay to identify small molecule agonists of the RXR signaling pathway - cell viability counter screen (AID 1159529). Note: nearly all actives have a fitted effect of over 50% in size. Note: potency is the fitted concentration of half-maximal effect. A digest of the protocol: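 Luminescence from CellTiter-Glo (30 min, RT) measured viability in the same wells as the beta-lactamase reporter readout. Cells: GeneBLAzer RXR-alpha HEK 293T, 2% charcoal-stripped FBS. Compound exposure 16 hr, 37 C.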
A short description of assay [15]: qHTS assay to identify small molecule antagonists of the estrogen related receptor (ERR) signaling pathway (AID 1224819; note: potency is the fitted concentration of half-maximal effect; nearly all actives have a fitted effect of over 50% in size). Summed up:
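LOPAC library screened for antagonism as reduced One-Glo luminescence in ERR reporter cells (2,000/well). Compounds were added after 6 h pre-incubation and left 18 h at 37C; reading followed a 30 min room-temperature reagent step.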

Assay [16] can be described thus: qHTS assay to identify small molecule agonists of the estrogen related receptor (ERR) signaling pathway (AID 1224820). A digest of the protocol: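 Quantitative HTS of the LOPAC library used NTP ERR reporter cells treated 18 h at 37 C. Signal is luminescence after One-Glo addition and a 30 min room-temperature incubation.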
The test system of assay [17] is estrogen-related receptor alpha (ERRalpha) with PGC-1alpha coactivator, human. As to the kind of experiment: qHTS assay to identify small molecule antagonists of the estrogen related receptor signaling pathway with the pleiotropic PPARgamma coactivator (PGC) (AID 1224821; calls by dose curve). Summed up: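 Quantitative HTS for antagonism: PGC/ERR cells received compounds after 6 h attachment and were incubated 18 h at 37 C, with luminescence (One-Glo) as the endpoint.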

The nature of assay [18]: qHTS assay to identify small molecule antagonists of the estrogen related receptor signaling pathway with the pleiotropic PPARgamma coactivator (PGC) cell viability counter screen (AID 1224822; note: potency is the fitted concentration of half-maximal effect). A digest of the protocol: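 qHTS format, DMSO compound stocks pin-transferred onto PGC/ERR cells 6 h after plating; 17.5 h exposure at 37 C, then CellTiter-Fluor fluorescence.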

Assay [19] in a line: qHTS assay to identify small molecule agonists of the estrogen related receptor signaling pathway with the pleiotropic PPARgamma coactivator (PGC) (AID 1224823). A digest of the protocol:
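Cell-based luciferase assay in the NTP-supplied PGC/ERR line, 2,000 cells/well; 18 h compound exposure at 37 C, luminescence after One-Glo.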

Results filed as inconclusive are left out. Calls of active or inactive are those of the source. Unless noted, calls come from the whole dose curve; as a rule, active = well fitted curve in the direction sought with a large enough effect in the repeat runs; inconclusive = weak or mixed curves; inactive = no such curve, though single readings can be large; an effect the other way counts as inactive or inconclusive.

Chain of Luciferin 4-monooxygenase (Photinus pyralis) (P08659 whole entry, looked up): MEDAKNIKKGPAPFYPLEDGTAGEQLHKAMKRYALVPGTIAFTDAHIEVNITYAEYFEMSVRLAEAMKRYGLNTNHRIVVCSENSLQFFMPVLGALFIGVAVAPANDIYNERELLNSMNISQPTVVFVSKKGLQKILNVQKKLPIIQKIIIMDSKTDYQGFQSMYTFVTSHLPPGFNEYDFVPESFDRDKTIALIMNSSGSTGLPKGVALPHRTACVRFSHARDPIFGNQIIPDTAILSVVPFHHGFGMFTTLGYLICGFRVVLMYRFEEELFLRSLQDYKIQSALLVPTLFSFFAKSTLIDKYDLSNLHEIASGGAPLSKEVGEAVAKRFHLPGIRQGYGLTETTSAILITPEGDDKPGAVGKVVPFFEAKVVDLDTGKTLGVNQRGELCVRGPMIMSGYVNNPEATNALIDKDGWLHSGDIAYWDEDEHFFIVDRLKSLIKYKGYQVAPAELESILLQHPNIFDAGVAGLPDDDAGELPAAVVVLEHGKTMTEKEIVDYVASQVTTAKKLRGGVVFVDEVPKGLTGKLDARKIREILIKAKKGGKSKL
Chain of Thyrotropin receptor (Homo sapiens) (P16473 whole entry, looked up): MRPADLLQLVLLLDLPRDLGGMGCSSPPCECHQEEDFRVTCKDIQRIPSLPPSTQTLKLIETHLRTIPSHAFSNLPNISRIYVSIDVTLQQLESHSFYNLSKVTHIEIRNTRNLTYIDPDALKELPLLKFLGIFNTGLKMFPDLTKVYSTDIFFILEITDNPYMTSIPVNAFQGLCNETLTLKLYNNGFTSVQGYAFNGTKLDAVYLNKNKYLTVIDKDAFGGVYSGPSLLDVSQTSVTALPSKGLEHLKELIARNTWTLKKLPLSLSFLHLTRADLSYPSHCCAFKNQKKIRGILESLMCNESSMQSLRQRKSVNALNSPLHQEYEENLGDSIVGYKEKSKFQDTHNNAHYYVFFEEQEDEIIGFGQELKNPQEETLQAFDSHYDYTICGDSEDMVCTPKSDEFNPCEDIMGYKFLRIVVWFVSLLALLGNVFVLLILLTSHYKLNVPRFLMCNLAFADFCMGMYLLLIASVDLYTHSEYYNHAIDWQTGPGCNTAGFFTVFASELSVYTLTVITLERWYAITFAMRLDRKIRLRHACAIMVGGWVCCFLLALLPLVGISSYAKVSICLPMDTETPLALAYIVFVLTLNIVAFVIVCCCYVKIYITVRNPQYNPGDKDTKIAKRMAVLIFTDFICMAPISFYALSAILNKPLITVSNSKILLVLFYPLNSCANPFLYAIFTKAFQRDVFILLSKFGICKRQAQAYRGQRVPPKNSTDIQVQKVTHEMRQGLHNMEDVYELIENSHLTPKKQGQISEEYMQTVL
Chain of Nuclear receptor subfamily 1 group I member 3 (Homo sapiens) (Q14994 whole entry, looked up): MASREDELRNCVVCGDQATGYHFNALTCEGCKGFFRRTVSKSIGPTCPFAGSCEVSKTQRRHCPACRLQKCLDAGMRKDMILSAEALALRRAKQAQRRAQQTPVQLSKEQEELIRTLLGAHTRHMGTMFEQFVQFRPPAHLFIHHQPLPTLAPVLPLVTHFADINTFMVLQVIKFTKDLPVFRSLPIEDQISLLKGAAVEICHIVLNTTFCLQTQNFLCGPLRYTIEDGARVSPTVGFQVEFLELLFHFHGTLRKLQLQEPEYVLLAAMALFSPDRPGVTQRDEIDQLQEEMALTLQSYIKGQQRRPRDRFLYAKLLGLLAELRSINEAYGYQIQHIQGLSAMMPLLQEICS

As to `CCCCCCC[CH2][Sn]([Cl])([Cl])[CH2]CCCCCCC`, the Potency result in assay [1], in assay [2], in assay [3], in assay [4], in [5] and in [6] was “inactive” in each case. Further, the Potency entry in assay [7], in [8], in assay [10] and in [11] was “inactive” in each case. For the same molecule, the Potency in assay [9] was 27.3 µM (active).
As to `O.O.O.O=C([O-])[C@H]([O-])[C@@H]([O-])C(=O)[O-].O=C([O-])[C@H]([O-])[C@@H]([O-])C(=O)[O-].[K+].[K+].[Sb+3].[Sb+3]`, the Potency entry in [1] and in [4] was “inactive” each time. Further, the Potency in [12] is 17.3 µM (active); in assay [13] it was 19.4 µM (active).
Turning to `CSC(=O)c1c(C(F)F)nc(C(F)(F)F)c(C(=O)SC)c1CC(C)C`, the Potency entry in assay [1], in assay [3], in assay [12], in assay [4], in assay [5] and in assay [6] was “inactive” each time. Moreover, the Potency result in assay [7] and in assay [13] was “inactive” throughout.
`c1ccc(Nc2ccc(Nc3ccccc3)cc2)cc1`: the Potency result in [1], in [2], in assay [5], in assay [6], in assay [7] and in assay [13] was “inactive” throughout. Besides, the Potency result in [9] was “inactive”. For the same molecule, the Potency was 5.43 µM (active) in [3], 28.1 µM (active) in [4] and 24.2 µM (active) in [8].
On to `CCC(C)Nc1c([N+](=O)[O-])cc(C(C)(C)C)cc1[N+](=O)[O-]` (stereo unspecified), for which the Potency result in assay [1], in assay [2], in [12], in [5], in assay [6] and in [13] was “inactive” throughout. In [10], the Potency entry was “inactive”. Moreover, the Potency in assay [4] is 71 µM (active).
In the case of `Cc1c([N+](=O)[O-])cc2c(c1[N+](=O)[O-])C(C)(C)CC2(C)C`, the Potency result in assay [1], in [2], in assay [3], in assay [12], in assay [4] and in assay [5] was “inactive” in each case. In addition, the Potency entry in [6], in [7] and in assay [13] was “inactive” each time. The figures for the Potency in assay [8], in assay [9] and in assay [11] were 12.2 µM (active), 30.6 µM (active) and 48.6 µM (active), respectively.
`N#CC(C#N)=NNc1cccc(Cl)c1`: the Potency entry in assay [1], in assay [8] and in assay [11] was “inactive” throughout. The Potency in assay [2] was 2.73 µM (active); in [12] it was 9.69 µM (active); in [4] it was 35.6 µM (active); in [5] it was 6.11 µM (active); in [6], 6.86 µM (active); in [7], 2.43 µM (active). Further, the Potency is 7.7 µM (active) in [13] and 0.969 µM (active) in [9].
Turning to `O=C(NC(=O)c1c(F)cccc1F)Nc1ccc(Oc2ccc(C(F)(F)F)cc2Cl)cc1F`, the Potency entry in assay [1], in assay [4], in [5], in [6], in [7] and in assay [13] was “inactive” in each case.
As for `O=S(=O)(NS(=O)(=O)C(F)(F)F)C(F)(F)F`, the Potency result in assay [1] and in [13] was “inactive” each time. Also, the Potency was 43.1 µM (active) in assay [12], 24.3 µM (active) in assay [5] and 30.5 µM (active) in [6].
`CCOP(=S)(OCC)Oc1cc(C)nc(N(CC)CC)n1`: the Potency entry in [1], in assay [12], in [4], in [5], in assay [6] and in assay [7] was “inactive” in each case. Also, the Potency entry in assay [13] is “inactive”. Further, the Potency in assay [8] is 19.3 µM (active).
Take `CCOP(=O)(OCC)Oc1nc(Cl)c(Cl)cc1Cl`: the Potency result in assay [1], in assay [2], in assay [3], in assay [12], in assay [4] and in assay [5] was “inactive” throughout. Besides, the Potency entry in [6], in assay [7], in assay [8], in [13] and in [11] was “inactive” throughout.
On to `CCC[CH2][Sn]([CH2]CCC)([O]C(C)=O)[O]C(C)=O`, for which the Potency result in [1], in assay [4], in [10] and in assay [11] was “inactive” throughout. Further, the Potency in [2] was 0.138 µM (active); in assay [12], 0.138 µM (active); in assay [5], 0.437 µM (active); in assay [6], 0.437 µM (active); in [13], 0.138 µM (active); in assay [9], 0.0347 µM (active).
Regarding `Brc1ccc(Oc2ccc(Br)cc2Br)c(Br)c1`, the Potency result in assay [1], in assay [2], in [12], in [5], in [6] and in assay [7] was “inactive” throughout. Also, the Potency entry in [13] and in [9] was “inactive” each time. The Potency was 13.7 µM (active) in assay [3] and 35.6 µM (active) in [4].
On to `Fc1ccc(C(OCCN2CCN(CCCc3ccccc3)CC2)c2ccc(F)cc2)cc1`, for which the Potency was 16.9 µM (active) in assay [14]; 9.08 µM (active) in assay [15]; 12.8 µM (active) in [17]; 22.8 µM (active) in [18]; 26.6 µM (active) in [12]; 21.1 µM (active) in assay [5]. For the same molecule, the figures for the Potency in assay [6] and in [13] were 21.1 µM (active) and 26.6 µM (active), respectively. Further, the Potency result in [16], in [19], in assay [4], in assay [8], in [10] and in assay [11] was “inactive” in each case.
Take `CO/N=C(\C(=O)OC)c1ccccc1CO/N=C(\C)c1cccc(C(F)(F)F)c1`: the Potency entry in [14], in assay [3], in assay [12], in assay [4], in [6] and in assay [7] was “inactive” throughout. Moreover, the Potency result in [13] is “inactive”. The Potency in assay [8] was 8.63 µM (active).
As for `CCCCCCCc1ccc(O)cc1`, the Potency result in assay [1], in assay [2], in assay [5], in assay [6], in [7] and in [13] was “inactive” each time. For the same molecule, the Potency result in assay [11] was “inactive”. In assay [3], the Potency is 8.63 µM (active).
Consider `Cc1cc(C2CC2)nc(Nc2ccccc2)n1`, for which the Potency result in [2], in [5], in [6] and in assay [7] was “inactive” each time. Further, the Potency in assay [3] was 19.3 µM (active); in assay [4], 39.9 µM (active); in assay [8], 54.5 µM (active).
